Rows were chosen to be rich in hits. Some 5.7% of all compounds tested hit in one or more screens of this group.
BAZ2B block: qHTS Assay for Inhibitors of BAZ2B. Bromodomain adjacent to zinc finger domain protein 2B (Homo sapiens), Q9UIF8. AlphaScreen BAZ2B-H3K14Ac peptide displacement. Potency, µM (series often up to 114 µM), inactives show at the highest dose activity change, negative = inhibition, most hits filed as inhibitors. 360,000 compounds, 4.4% hits. AID 504333, 2011; note: potency is the fitted concentration of half-maximal effect; % is set by controls: 0 for no effect and ±100 for the full control effect; nearly all actives have a fitted effect of over 60% in size
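Complex of BAZ2B and biotin-H3K14Ac (50 nM apiece) forms over 30 min at RT, then faces library compounds up to 110 uM for another 30 min; AlphaScreen beads added, 20 min dark incubation, luminescence read.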
JMJD2E inh: qHTS Assay for Inhibitors of Human Jumonji Domain Containing 2E (JMJD2E); JMJD2E catalytic domain, FDH-coupled NADH fluorescence (FDH is formaldehyde dehydrogenase); Potency, µM (highest dose often 57.1 µM), without a hit: top-dose activity change, negative = inhibition, actives largely listed as inhibitors; 230,000 compounds, 1.6% hits; AID 2147, 2009; active = well fitted inhibition curve with a large enough effect, not every such curve was filed as active; inconclusive = small, poorly fitted or top-dose-only effect, or another doubt; inactive = no such curve, though single readings can be large or run the other way;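 note: potency is the fitted concentration of half-maximal effect; 0% = wells with enzyme and -100% = buffer wells without enzyme; nearly all actives have a fitted effect of over 50% in size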
JMJD2A Tudor: qHTS Assay for Inhibitors of JMJD2A-Tudor Domain; Potency, µM (series often up to 114 µM), without a hit: at the highest dose activity change, negative = inhibition, usual class: inhibitors; AID 504339, 2011; AlphaScreen JMJD2A-Tudor / H3K4me3 peptide binding; 390,000 compounds, 4.4% hits; Lysine-specific demethylase 4A (Homo sapiens), O75164; note: potency is the fitted concentration of half-maximal effect; % is set by controls: 0 for no effect and ±100 for the full control effect; nearly all actives have a fitted effect of over 50% in size
PI5P4K alpha inh: qHTS for Inhibitors of phosphatidylinositol 5-phosphate 4-kinase (PI5P4K) | Phosphatidylinositol 5-phosphate 4-kinase type-2 alpha (Homo sapiens), P48426 | PI5P4Kalpha enzyme, ADP-Glo luminescence, 60 min; hits give low values | max response, % | 330,000 compounds, 1.2% hits | AID 652105, 2013; active = max response of -50% or lower; inconclusive = between -30% and -50%; inactive = -30% or higher; note: value at the top dose of about 77 µM; % is set by controls: 0 for no effect and ±100 for the full control effect
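Enzyme plus substrate dispensed, test compounds pinned in, then ATP (5 microM final) added. After 60 min at RT, ADP-Glo reagent 1 for 45 min and reagent 2 for 30 min preceded luminescence imaging.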
L3MBTL1 inh: qHTS Assay for the Inhibitors of L3MBTL1 | Lethal(3)malignant brain tumor-like protein 1 (Homo sapiens), Q9Y468 | AlphaScreen L3MBTL1–H3K9me1 peptide binding | Potency, µM (titrated, usually from 57.1 µM), for the others: at the highest dose activity, negative = inhibition, most hits filed as inhibitors | 230,000 compounds, 0.66% hits | AID 485360, 2010; note: potency is the fitted concentration of half-maximal effect; % is set by controls: 0 for no effect and ±100 for the full control effect; nearly all actives have a fitted effect of over 60% in size
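L3MBTL1 (50 nM) pre-complexed 30 min with biotinylated H3(1-15)K9me1 peptide (75 nM), then compounds added for 30 min at room temperature; AlphaScreen streptavidin donor/nickel chelate acceptor beads (10 ug/mL final) read after 30 min dark incubation.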
HP1b binding inh: HTS for Inhibitors of HP1-beta Chromodomain Interactions with Methylated Histone Tails. Chromobox protein homolog 1 (Homo sapiens), P83916. AlphaScreen HP1-beta / biotin-H3K9me3 peptide binding. Potency, µM (titrated, usually from 114 µM), for inactives: at the top dose activity change, negative = inhibition, usual class: inhibitors. 390,000 compounds, 0.56% hits. AID 540317, 2011; note: potency is the fitted concentration of half-maximal effect; nearly all actives have a fitted effect of over 70% in size
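Compound inhibition of the preformed complex between 50 nM HP1-beta and 50 nM biotinylated H3K9me3 peptide was read by AlphaScreen. Buffer was PBS pH 7.4 with 0.01% Tween-20. Incubations ran 30 min at room temperature, with 10 ug/mL donor/acceptor beads.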
Numbers without * were called inactive; [ ] = dose if it differs, or a comment. Unless noted, calls come from the whole dose curve; as a rule, active = well fitted inhibition curve with a large enough effect; inconclusive = small, poorly fitted or top-dose-only effect; inactive = no such curve, though single readings can be large or run the other way.

`Cc1c(C(=O)N2CCC(C)CC2)c(S(=O)(=O)Nc2ccc(OC(F)(F)F)cc2)c(C)n1C` gave BAZ2B block -31.0%, JMJD2A Tudor -11.3% and HP1b binding inh 17.8%.
For Clc1cc(Br)ccc1OCCCn1ccnc1 the results were BAZ2B block 50.1µM*, JMJD2E inh inconclusive, JMJD2A Tudor 22.4µM*, PI5P4K alpha inh 1.7, L3MBTL1 inh -6.3% and HP1b binding inh inconclusive.
Screening Cc1[nH]c2ccc(Br)cc2c1CCNC(=O)c1cc2ccccc2oc1=O returned BAZ2B block -8.5%, JMJD2A Tudor -16.0% and HP1b binding inh 13.3%.
`Cn1c(=O)n(C)c2cc(NC(=O)CSc3nnc(-c4ccccc4O)n3-c3ccccc3)ccc21` gave BAZ2B block 50.1µM*, JMJD2E inh inconclusive, JMJD2A Tudor -13.9%, PI5P4K alpha inh 0.2, L3MBTL1 inh -4.5% and HP1b binding inh 20.0%.
`O=C(NC(=S)Nc1ccc(N2CCCC2)cc1)c1ccc(F)cc1` gave BAZ2B block 11.2µM*, JMJD2A Tudor inconclusive, PI5P4K alpha inh -3.6 and HP1b binding inh -14.8%.
For COc1ccc(CNC2c3ccccc3-c3ccccc32)cc1OC the results were BAZ2B block -28.0%, JMJD2A Tudor -19.4%, PI5P4K alpha inh 25.4 and HP1b binding inh -2.8%.
`COc1ccc(Nc2ccnc(Nc3ccc(OC)cc3)n2)cc1` gave BAZ2B block 44.7µM*, JMJD2E inh 5.7%, JMJD2A Tudor inconclusive, PI5P4K alpha inh -1.5, L3MBTL1 inh -18.5% and HP1b binding inh inconclusive.
`COC(=O)Nc1ccc2c(c1)Nc1ccccc1CC2` gave BAZ2B block inconclusive, JMJD2A Tudor inconclusive, PI5P4K alpha inh 4.6, L3MBTL1 inh -0.3%[2.29 µM] and HP1b binding inh -0.8%.
`Cc1ccc2c(c1)C(c1ccccc1)N(C(=O)COc1ccc(Cl)cc1Cl)CC(=O)N2` (configuration not stated) gave BAZ2B block -16.9%, JMJD2A Tudor -21.2% and HP1b binding inh 15.5%.
`CSc1nc(C)c(C(=O)C[n+]2ccccc2)cc1C#N` gave BAZ2B block 0.794µM*, JMJD2E inh 8.2%, JMJD2A Tudor -12.3%, PI5P4K alpha inh -8.9, L3MBTL1 inh 10.9% and HP1b binding inh 11.6%.
`CCOC(=O)N1CCC2(CC1)C(C#N)=C(N)Oc1n[nH]c(C)c12` gave BAZ2B block 14.1%, JMJD2E inh -4.3%, JMJD2A Tudor -19.0%, PI5P4K alpha inh -4.9 and HP1b binding inh 23.6%.
Screening Cc1cccc(C2(c3cccc(C)c3)CC2C(=O)NCC2CCCO2)c1 (configuration not stated) returned BAZ2B block 0.0%, JMJD2E inh -6.4%, JMJD2A Tudor 79.4µM*, PI5P4K alpha inh -4.0, L3MBTL1 inh -5.3% and HP1b binding inh 13.2%.
COc1cc(/C=N/NC(=O)CC#N)cc(Br)c1O was read as BAZ2B block 50.1µM*, JMJD2E inh inconclusive, JMJD2A Tudor 35.5µM*, PI5P4K alpha inh inconclusive, L3MBTL1 inh inconclusive and HP1b binding inh inconclusive.
`Cc1ccc2nc(SCC(=O)c3ccccc3)nc(=O)n2c1` gave BAZ2B block -4.1%, JMJD2A Tudor -6.9%, PI5P4K alpha inh 0.0, L3MBTL1 inh -17.0% and HP1b binding inh 27.4%.
For CNC(=S)N(CCc1c(C)[nH]c2ccc(OC)cc12)Cc1cc(OC)c(OC)c(OC)c1 the results were BAZ2B block 44.7µM*, JMJD2E inh -13.1%, JMJD2A Tudor inconclusive, PI5P4K alpha inh 4.1, L3MBTL1 inh -7.6% and HP1b binding inh 3.2%.
For C#CCOCCOCCOCCNc1nc(N2CCN(C(=O)[C@H]([C@@H](C)CC)n3cc([C@@H](N)CC(C)C)nn3)CC2)nc(N2CCN(C(=O)[C@H](CCCCN)n3cc([C@@H](N)CC(C)C)nn3)CC2)n1 the results were BAZ2B block inconclusive, JMJD2E inh -0.2%, JMJD2A Tudor 56.2µM*, PI5P4K alpha inh 28.8, L3MBTL1 inh 2.0% and HP1b binding inh 6.4%.
For Cc1cc(O)c(C(C)C)cc1N=C1CSC(=O)N1 the results were BAZ2B block -7.9%, JMJD2E inh -2.1%, JMJD2A Tudor -25.7%, PI5P4K alpha inh inconclusive, L3MBTL1 inh -9.8% and HP1b binding inh 1.0%.
For Cn1c(=O)n(C)c2cc([N+](=O)[O-])c(N3CCN(C(=O)c4cccc(Cl)c4)CC3)cc21 the results were BAZ2B block 56.2µM*, JMJD2E inh 7.0%, JMJD2A Tudor -23.4%[57.1 µM], PI5P4K alpha inh 3.3, L3MBTL1 inh -14.4% and HP1b binding inh 1.0%.

Bioassay records deposited in PubChem by National Center for Advancing Translational Sciences (NCATS).
